From PubChem BioAssay
The source made the active and inactive calls.

Key:
[1] = tested on: Plasmodium falciparum Sir2 (PF13_0152, Sir2A); test: Plasmodium falciparum Sir2A binding compounds – biochemical, small-molecule microarray, 635 nm fluorescence, primary screen (AID 1098); conditions: fluorescence 635 nm, higher = more signal;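 also: score merges spot fluorescence intensity with its signal-to-noise ratio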
[2] = probe aDKK1 binding to arrayed compounds – biochemical, biotinylated probe, 635/667 nm fluorescence, primary screen (AID 1099); conditions: small-molecule microarray, higher = more signal;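 also: score merges 667nm spot fluorescence with signal to noise across triplicate slides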
[3] = probe aCHRDL2 binding to arrayed compounds – biochemical, biotinylated probe, 635/667 nm fluorescence, primary screen (AID 1100); conditions: small-molecule microarray, higher = more signal
[4] = change in splice reporter luminescence, either direction, cell-based, HEK293, spliceosome inhibition project, primary screen (AID 1101); conditions: HEK293 splicing luciferase reporter, 24 h, higher = more signal, called active from +8 up or from −8 down;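 also: HEK293 cells carrying a splicing-competent luciferase reporter gene; test concentration not given here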
[5] = target: Fibroblast growth factor 10 (Homo sapiens) (UniProt O15520); test: compounds binding fibroblast growth factor 10 – biochemical, small-molecule microarray, 635 nm fluorescence, primary screen (AID 1102); conditions: FGF10 binding, fluorescence 635 nm, higher = more signal
[6] = tested on: glycogen synthase kinase-3 (GSK3A per assay name; protocol says GSK3B); test: compounds binding glycogen synthase kinase-3 – biochemical, small-molecule microarray, 635 nm fluorescence, GSK3A, primary screen (AID 1103); conditions: fluorescence 635 nm, higher = more signal; also: the record names both GSK3A and GSK3B
[7] = target: Epidermal growth factor receptor (Homo sapiens) (UniProt P00533); test: compounds binding epidermal growth factor receptor – biochemical, small-molecule microarray, 635 nm fluorescence, primary screen (AID 1104); conditions: EGFR binding, higher = more signal;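 also: score merges 667 nm emission intensity with spot signal to noise over triplicate slides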
[8] = target: Follistatin-related protein 3 (Homo sapiens) (UniProt O95633); test: compounds binding follistatin-related protein 3 – biochemical, small-molecule microarray, 635 nm fluorescence, primary screen (AID 1105); conditions: FSTL3 binding, higher = more signal;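 also: score merges emission near 667 nm and signal to noise per printed spot across three slides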
[9] = target: Dickkopf-related protein 1 (Homo sapiens) (UniProt O94907); test: small molecules binding DKK1 protein – biochemical, small-molecule microarray, 635 nm fluorescence scan, primary screen (AID 1106); conditions: higher = more signal;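 also: score merges emission near 667 nm with signal to noise over three replicate slides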
[10] = tested on: Inhibin beta A chain (activin A); test: small molecules binding activin A – biochemical, small-molecule microarray, 635 nm fluorescence scan, primary screen (AID 1107); conditions: INHBA, higher = more signal;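 also: mouse activin A protein probed at 4.33 µg/mL on printed slides; score merges bound-protein fluorescence near 667 nm with spot signal-to-noise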
[11] = tested on: Human papillomavirus type 1a protein E7 (residues 44-93); test: small molecules binding HPV E7 44-93 – biochemical, small-molecule microarray, residues 44-93, 635 nm fluorescence, primary screen (AID 1108); conditions: fluorescence 635 nm, higher = more signal;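 also: E7 fragment applied at 1 µg/mL in TBST for 1 h at 4 C; score combines spot fluorescence with its signal to noise ratio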
[12] = hepatitis C replication reporter changes, two-sided – Huh7 cells, luciferase reporter, HCV replication inhibitor project, primary screen (AID 1109); conditions: Huh7 HCV replicon luciferase reporter, 48 h; higher = more signal;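 also: huh7 hepatoma cells harbouring a luciferase neomycin HCV replicon reporter; luciferase luminescence as measure of HCV replicon replication; test concentration not given here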
[13] = target: Left-right determination factor 2 (Homo sapiens) (UniProt O00292); test: small molecules binding LEFTY2 protein – biochemical, small-molecule microarray, 635 nm fluorescence scan, primary screen (AID 1110); conditions: higher = more signal
[14] = target: Calmodulin-1 (Homo sapiens) (UniProt P0DP23); test: small molecules binding calmodulin-1 with EGTA – biochemical, small-molecule microarray, Cy5-labelled CALM1, profiling panel (AID 1111); conditions: Cy5-CALM1 binding fluorescence, higher = more signal;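 also: labelled calmodulin applied in Tris saline Tween buffer holding calcium plus EGTA and DTT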
[15] = target: Calmodulin-1 (Homo sapiens) (UniProt P0DP23); test: small molecules binding Ca-loaded calmodulin-1 – biochemical, small-molecule microarray, Cy5-labelled CALM1, plus calcium, artefact control for SMM control-protein annotation, profiling panel (AID 1112); conditions: Cy5-CALM1 binding fluorescence, higher = more signal;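 also: score merges spot fluorescence with signal to noise from triplicate slides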
[16] = probe aWnt5a binding to arrayed compounds – biochemical, biotinylated probe, 635/667 nm fluorescence, primary screen (AID 1113); conditions: small-molecule microarray, higher = more signal;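 also: score merges 667 nm fluorescence intensity with signal-to-noise per printed feature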
[17] = probe aShh binding to arrayed compounds – biochemical, biotinylated probe, 635/667 nm fluorescence, primary screen (AID 1114); conditions: small-molecule microarray, higher = more signal;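 also: probe is biotin-labelled aShh protein from a stem cell growth factor screen; measures binding of labelled protein to compounds printed on the slide; score merges feature fluorescence at 667 nm with signal-to-noise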
[18] = probe aNog binding to arrayed compounds – biochemical, biotinylated probe, 635/667 nm fluorescence, primary screen (AID 1115); conditions: small-molecule microarray, higher = more signal;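 also: probe is biotinylated aNog protein used at 0.15 µg/mL for 1 h at 4 C; z-score combines 667 nm fluorescence of each spot with its signal to noise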
[19] = target: Torsin-1A-interacting protein 1 (Homo sapiens) (UniProt Q5JTV8); test: compound microarray binding of lysate hLAP1 – cell lysate, small-molecule microarray, COS7 lysate, 635/667 nm fluorescence, primary screen (AID 1116); conditions: 635 nm fluorescence, higher = more signal
[20] = target: Alpha-bungarotoxin (Bungarus multicinctus) (UniProt P60615); test: compounds binding labelled alpha-BTX control protein – biochemical, small-molecule microarray, Alexa647 label, 635/667 nm fluorescence, artefact control for SMM control protein annotation, profiling panel (AID 1117); conditions: alpha-BTX-A647 binding fluorescence, higher = more signal
Alpha-bungarotoxin (Bungarus multicinctus), sequence (P60615 whole entry, looked up): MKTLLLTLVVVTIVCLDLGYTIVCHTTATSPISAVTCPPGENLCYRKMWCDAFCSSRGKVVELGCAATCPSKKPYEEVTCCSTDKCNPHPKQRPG

Torsin-1A-interacting protein 1 (Homo sapiens), sequence (Q5JTV8 whole entry, looked up): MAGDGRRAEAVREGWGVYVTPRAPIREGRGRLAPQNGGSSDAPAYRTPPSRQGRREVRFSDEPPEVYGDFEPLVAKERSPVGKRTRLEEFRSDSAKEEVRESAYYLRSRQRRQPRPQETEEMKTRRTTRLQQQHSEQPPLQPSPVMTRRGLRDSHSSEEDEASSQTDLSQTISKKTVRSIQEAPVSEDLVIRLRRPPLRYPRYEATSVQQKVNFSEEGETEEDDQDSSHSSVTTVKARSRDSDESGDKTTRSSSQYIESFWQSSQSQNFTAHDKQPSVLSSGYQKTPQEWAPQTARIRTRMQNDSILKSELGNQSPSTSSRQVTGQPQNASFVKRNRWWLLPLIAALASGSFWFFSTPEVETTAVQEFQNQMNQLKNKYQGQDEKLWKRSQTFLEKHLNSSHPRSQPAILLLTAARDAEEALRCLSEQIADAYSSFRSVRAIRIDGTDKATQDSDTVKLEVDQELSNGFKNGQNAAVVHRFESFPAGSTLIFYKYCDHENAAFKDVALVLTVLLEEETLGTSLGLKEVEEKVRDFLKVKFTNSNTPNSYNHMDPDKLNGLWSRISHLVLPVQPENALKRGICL
Epidermal growth factor receptor (Homo sapiens), sequence (P00533 whole entry, looked up): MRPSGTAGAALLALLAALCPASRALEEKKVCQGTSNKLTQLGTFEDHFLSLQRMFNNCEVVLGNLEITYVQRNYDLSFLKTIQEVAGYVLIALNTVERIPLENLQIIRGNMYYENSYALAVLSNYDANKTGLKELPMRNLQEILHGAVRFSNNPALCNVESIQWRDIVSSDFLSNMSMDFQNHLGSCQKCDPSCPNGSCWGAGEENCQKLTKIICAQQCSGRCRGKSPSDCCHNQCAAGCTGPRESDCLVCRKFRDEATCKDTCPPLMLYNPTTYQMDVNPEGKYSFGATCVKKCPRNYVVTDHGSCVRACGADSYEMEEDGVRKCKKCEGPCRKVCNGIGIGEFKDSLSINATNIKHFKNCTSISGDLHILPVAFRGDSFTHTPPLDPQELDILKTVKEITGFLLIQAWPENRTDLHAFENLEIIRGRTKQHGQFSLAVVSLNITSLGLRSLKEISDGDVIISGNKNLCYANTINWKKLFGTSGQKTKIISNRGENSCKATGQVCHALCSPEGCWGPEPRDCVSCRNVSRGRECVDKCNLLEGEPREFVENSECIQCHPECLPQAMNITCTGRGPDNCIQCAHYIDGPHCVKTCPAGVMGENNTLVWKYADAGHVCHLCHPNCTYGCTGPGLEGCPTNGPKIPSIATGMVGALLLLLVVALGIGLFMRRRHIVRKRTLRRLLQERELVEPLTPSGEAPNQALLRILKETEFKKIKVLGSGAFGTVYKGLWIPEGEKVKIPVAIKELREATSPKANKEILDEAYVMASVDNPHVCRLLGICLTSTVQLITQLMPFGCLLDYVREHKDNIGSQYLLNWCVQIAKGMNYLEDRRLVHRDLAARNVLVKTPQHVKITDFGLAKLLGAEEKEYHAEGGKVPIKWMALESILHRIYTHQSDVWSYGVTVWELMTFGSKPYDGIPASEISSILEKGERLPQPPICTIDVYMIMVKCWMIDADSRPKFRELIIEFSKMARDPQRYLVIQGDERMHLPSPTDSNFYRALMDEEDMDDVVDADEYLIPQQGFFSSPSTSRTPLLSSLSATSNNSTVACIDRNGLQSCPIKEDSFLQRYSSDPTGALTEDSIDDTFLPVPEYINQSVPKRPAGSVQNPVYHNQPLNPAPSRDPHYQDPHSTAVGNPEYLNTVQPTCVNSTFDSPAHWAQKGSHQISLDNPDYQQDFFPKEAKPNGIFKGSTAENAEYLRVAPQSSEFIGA
Left-right determination factor 2 (Homo sapiens), sequence (O00292 whole entry, looked up): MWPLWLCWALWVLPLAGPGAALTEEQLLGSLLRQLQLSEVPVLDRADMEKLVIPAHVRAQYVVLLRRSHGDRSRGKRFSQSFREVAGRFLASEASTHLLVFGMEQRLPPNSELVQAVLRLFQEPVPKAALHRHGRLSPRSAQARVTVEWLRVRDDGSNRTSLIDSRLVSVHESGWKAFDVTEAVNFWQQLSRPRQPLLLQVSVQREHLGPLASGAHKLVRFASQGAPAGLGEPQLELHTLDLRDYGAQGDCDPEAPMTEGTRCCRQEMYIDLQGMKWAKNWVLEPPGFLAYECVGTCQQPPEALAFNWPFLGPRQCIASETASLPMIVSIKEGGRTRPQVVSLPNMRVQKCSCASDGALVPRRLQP
Dickkopf-related protein 1 (Homo sapiens), sequence (O94907 whole entry, looked up): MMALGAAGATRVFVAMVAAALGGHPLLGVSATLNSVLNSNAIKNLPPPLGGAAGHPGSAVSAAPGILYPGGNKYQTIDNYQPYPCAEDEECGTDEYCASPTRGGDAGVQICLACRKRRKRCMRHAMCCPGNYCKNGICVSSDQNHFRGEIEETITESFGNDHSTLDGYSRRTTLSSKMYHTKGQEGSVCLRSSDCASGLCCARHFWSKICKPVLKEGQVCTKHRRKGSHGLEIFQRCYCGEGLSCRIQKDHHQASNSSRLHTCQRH
Fibroblast growth factor 10 (Homo sapiens), sequence (O15520 whole entry, looked up): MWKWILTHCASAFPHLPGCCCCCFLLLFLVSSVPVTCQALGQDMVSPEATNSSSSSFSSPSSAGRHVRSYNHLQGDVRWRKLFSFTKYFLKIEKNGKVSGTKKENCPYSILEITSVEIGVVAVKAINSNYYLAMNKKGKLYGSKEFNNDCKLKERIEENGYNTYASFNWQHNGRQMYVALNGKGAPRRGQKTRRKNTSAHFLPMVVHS
Follistatin-related protein 3 (Homo sapiens), sequence (O95633 whole entry, looked up): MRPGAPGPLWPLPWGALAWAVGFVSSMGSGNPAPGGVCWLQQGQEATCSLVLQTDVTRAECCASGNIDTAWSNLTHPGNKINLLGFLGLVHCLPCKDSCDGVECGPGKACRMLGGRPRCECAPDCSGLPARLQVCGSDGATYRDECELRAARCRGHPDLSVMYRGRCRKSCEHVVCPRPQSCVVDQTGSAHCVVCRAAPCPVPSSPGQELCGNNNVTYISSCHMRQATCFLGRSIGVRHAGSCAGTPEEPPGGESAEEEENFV

Structure (SMILES)	composite z-score [1]	composite z-score [2]	composite z-score [3]	z-score [4]	composite z-score [5]	composite z-score [6]	composite z-score [7]	composite z-score [8]	composite z-score [9]	composite z-score [10]	composite z-score [11]	z-score [12]	composite z-score [13]	composite z-score [14]	composite z-score [15]	composite z-score [16]	composite z-score [17]	composite z-score [18]	composite z-score [19]	composite z-score [20]
COC(=O)[C@@]1(Cc2ccc(OC)cc2)[C@H]2c3cc(C(=O)N4CCCC4)n(Cc4cc(F)cc5c4OCOC5)c3C[C@H]2CN1C(=O)c1ccccc1	0.782	0.9	0.984	-2.73 (inactive)	0.608	0.573	0.0471	0.326	-0.451	0.795	0.756	-3.58	-0.474	1.37	0.365	0.223	0.108	0.0549	0.831	0.408
CC(C)CNC(=O)[C@@]1(c2ccc([N+](=O)[O-])cc2)CC(=O)N(CC23CC4CC(CC(C4)C2)C3)[C@@H]1c1ccc(CO)cc1I	1.13	0.109	0.0793	-0.125 (inactive)	1.04	1.3	0.578	1.08	0.808	0.383	1.39	-3.18	0.539	0.404	-0.111	-0.0587	-0.0685	-0.289	0.798	0.504
[N-]=[N+]=NCc1ccccc1C[C@]1(C(=O)NCC(O)CO)N=C(c2ccc(OCCCO)cc2)O[C@H]1c1ccccc1N=[N+]=[N-] (stereo not given in full)	0.3	1.38	1.1	-1.58 (inactive)	0.0684	0.091	-0.166	-0.318	-0.894	0.967	1.38	-1.47	-1.22	1.03	1.04	0.0633	0.14	1.18	1.4	1.75
COC(=O)[C@@]1(Cc2ccc(F)cc2)[C@H]2c3cc(C(=O)N4CCCC4)n(Cc4cccc5ccccc45)c3C[C@H]2CN1C(=O)c1ccccc1	1.53	0.479	0.854	-2.29 (inactive)	0.427	-0.423	0.329	0.286	-0.538	0.644	1.37	-1.37	-0.201	1.23	0.0721	0.0859	0.111	1.36	1.84	1.07
CCCCC=C[C@@H](NC(=O)c1cccs1)c1ccccc1	-0.15	-0.0451	0.359	-3.77 (inactive)	0.44	0.476	-0.273	-0.171	0.13	0.764	0.861	-2.74	-0.286	0.524	0.906	-0.124	0.166	-0.269	0.159	0.748
